This excerpt belongs to a sample that is enriched for hits.
ST2 inh = inhibitors of human ST2 (IL1RL1) binding to IL-33, primary screen, biochemical, AlphaLISA; inhibition, % for hits at 17 µM; AID 1259354, 2018; AlphaLISA ST2-Fc/biotin-IL-33 interaction, 1 h; hit rate 2.3% among 78,000; in the data active = inhibition above about 30%
Target sequence (Q01638 whole entry, looked up): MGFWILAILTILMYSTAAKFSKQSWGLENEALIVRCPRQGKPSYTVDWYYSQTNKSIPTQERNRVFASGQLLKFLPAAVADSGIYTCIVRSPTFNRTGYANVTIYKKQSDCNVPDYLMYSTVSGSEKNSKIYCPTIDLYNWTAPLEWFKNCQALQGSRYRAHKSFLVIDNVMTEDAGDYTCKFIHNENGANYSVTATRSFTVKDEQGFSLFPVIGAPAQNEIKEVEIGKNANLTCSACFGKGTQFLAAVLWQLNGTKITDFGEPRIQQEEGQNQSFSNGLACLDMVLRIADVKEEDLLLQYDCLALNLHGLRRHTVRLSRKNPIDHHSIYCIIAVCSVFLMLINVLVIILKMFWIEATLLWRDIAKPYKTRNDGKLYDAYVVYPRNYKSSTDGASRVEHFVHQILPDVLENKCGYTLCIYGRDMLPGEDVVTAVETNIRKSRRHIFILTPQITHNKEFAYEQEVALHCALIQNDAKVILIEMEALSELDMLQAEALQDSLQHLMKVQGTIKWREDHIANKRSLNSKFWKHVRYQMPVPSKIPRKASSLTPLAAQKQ
* hit, by the source's call; i = inactive; ! = not active in a repeat.

SMILES	ST2 inh
CCCOC(=O)C1=C(C)NC2=C(C(=O)C(C(=O)OC)C(C)C2)C1c1ccccc1OCC (centres undefined)	i
Cc1cc(C)n(C2CCN(C(=O)c3cc4n(n3)CCCN(C)C4)C2)n1 (centres undefined)	i
COc1cc([N+](=O)[O-])ccc1NC(=O)C(c1ccccc1)c1ccccc1	i
CCOCCCn1ccnc1-c1cccnc1	i
CCOc1ccc(/C=C2\N=C(c3ccccc3Cl)OC2=O)cc1	i
COc1ccc(NS(=O)(=O)c2ccc3[nH]c(=O)sc3c2)c(OC)c1	i
COc1ccc(C(=O)Nc2ccc(N3CCCC3)cc2)cc1	59%*
Cc1cc2c(c(=O)o1)C(c1ccccc1OCc1ccccc1Cl)C(C#N)=C(N)O2 (centres undefined)	i
COc1ccc(N2C(=O)NC(=O)/C(=C/c3cc(Br)c(O)c([N+](=O)[O-])c3)C2=O)cc1	i
CCOC(=O)c1cn(-c2ccc(Cl)cc2)c(=O)c2ccccc12	i
COc1ccc(OC)c(/C=C2\SC(c3ccccc3)=NC2=O)c1	51%*
Cc1cc(C)cc(CCC(=O)NCCS(C)(=O)=O)c1	i
O=C(CC[C@@H]1CNC(=O)[C@@H]2C[C@H](NC(=S)Nc3ccccc3)CN12)NC1CC1	i
Cn1ccc(NC(=O)CN2CCOC(Cc3cccc4ccccc34)C2)n1 (centres undefined)	i
COc1ccc(/C=c2\sc3n(c2=O)CN(c2cccc(F)c2)CN=3)cc1	35%*
O=C(CCN1CCCCCCC1)NCCc1nc(-c2cccnc2)no1	i
CN1CCc2c(cc(O)c(O)c2Cl)C(c2cccc(Cl)c2)C1 (centres undefined)	39%*
CCCc1cc(N2CCCC(CCC(N)=O)C2)nc(C)n1 (centres undefined)	i
CCC1CN(C(=O)c2ccc3cccnc3n2)CCC(=O)N1Cc1ccccc1 (centres undefined)	i
CCc1ccc(C(=O)c2c[nH]c3ccc(C)cc3c2=O)cc1	i
C=CCOc1ccc(/C=C2\SC(=O)N(CC(=O)N3CCOCC3)C2=O)cc1OC	40%*
C=CCC(CC=C)(NS(=O)(=O)c1ccc(NC(C)=O)cc1)c1ccccc1	i
COc1cccc(/C=C2/SC(=Nc3ccccc3)NC2=O)c1OC	i
CC(=O)c1cc(C(=O)NC2CC(=O)N(C3CCCCCC3)C2)[nH]n1 (centres undefined)	i
Cc1ccc(-n2ccnc2-c2ccncc2)cc1O	i
SMILES	ST2 inh
O=C(NCC(c1ccco1)N1CCCC1)c1cc(C2CC2)[nH]n1 (centres undefined)	i
COc1ccc(CC(=O)N2CC[C@@H](CC(=O)O)[C@@H](CCN3CCN(c4ccccn4)CC3)C2)cc1	i
COc1cc(Cl)cc2cc(C(=O)N3CCCC4(CNC(=O)O4)C3)oc12 (centres undefined)	i
Cc1ccc(S(=O)(=O)Nc2ccc(Cl)cc2)cc1C(N)=O	i
COCCN1CCN(C(=O)CC2C(=O)NCCN2Cc2cccs2)CC1 (centres undefined)	i
O=C(/C=C/CCc1ccc(O)cc1)CCc1ccc(O)cc1	i
Cc1ccc(OCC(=O)O)c(Br)c1	i
COc1ccc(-c2cc(C(F)(F)F)nc(NCc3ccccc3)n2)cc1OC	i
CCOC(=O)Cc1ccc(N(Cc2cccs2)S(=O)(=O)c2ccc(F)c(C)c2)cc1	i
Cc1cc(Cc2ccc(NC(=O)c3cccs3)c(C)c2)ccc1NC(=O)c1cccs1	i
CCOc1ccccc1NC(=O)CCC1CCCCC1	i
N#CC1=C(N)Oc2[nH]c(=O)[nH]c(=O)c2C1c1ccccc1I (centres undefined)	i
COCc1ccc(C(=O)NCc2ccc3c(c2)n(C)c(=O)n3C)o1	i
COc1ccc2nc3oc(C(=O)NCCC(C)C)cc3cc2c1	i
CCOc1ccc(/C=C(\C#N)c2nc(-c3ccc(OCC)cc3)cs2)cc1	33%*
CC1CCc2oc3ccc(NS(=O)(=O)c4ccc(F)cc4)cc3c2C1 (centres undefined)	i
O=C1NN(c2cccc(Cl)c2)C(=O)/C1=C\c1cccn1-c1ccc([N+](=O)[O-])cc1	59%*
O=C1OC(c2ccccc2)OC(=O)C1=Cc1ccc(-c2cc(C(=O)O)ccc2Cl)o1 (centres undefined)	i
O=C(Nc1nc2ccccc2s1)c1ccccc1F	i
Cc1ccccc1Cn1c(NCc2ccccc2)nc2c1c(=O)n(C)c(=O)n2C	i
Cc1ccc(-n2ncc3c([N+](=O)[O-])cc([N+](=O)[O-])cc32)cc1	62%*
Cc1ccc(N2CC(=O)NC2=O)cc1	i
O=[N+]([O-])c1cccc(Cl)c1N1CCN(c2ccc([N+](=O)[O-])c3cccnc23)CC1	i
Cc1c(F)cccc1NC(=O)c1ccc(Cl)cc1	i
O=c1[nH]c2ccc(N=Cc3ccc(O)cc3O)cc2[nH]1	i
SMILES	ST2 inh
COc1ccc2cc3cc(C(=O)NCc4ccc(F)cc4)sc3nc2c1	31%*
COc1cc2c(cc1OC)C(C(=O)N1CCN(C)CC1)C(c1cccs1)N(C)C2=O (centres undefined)	i
COc1ccc(Cn2c(CNS(=O)(=O)Cc3ccccc3)nc3cccnc32)cc1	i
O=C(O)CCN1C(=O)C(=O)C(=C(O)c2ccccc2)C1c1cccc([N+](=O)[O-])c1 (centres undefined)	i
Cc1c(Cl)ccc2c1=NC(=O)C=2c1sc(Nc2ccc(Br)cc2)nc1O	i
Cc1ccc(-n2c(SCC(=O)N3CCCC3)nc3c(c2=O)SCC3)cc1	i
Cc1cc(C)c(C#N)c(SCC(=O)c2ccc(F)cc2)n1	i
COc1cc(NC(=O)c2ccccc2OC)cc(OC)c1	i
Cc1ccc(-c2csc(NC(=O)c3cc(=O)c4ccccc4o3)n2)c(C)c1	i
OCCC1CN(Cc2cc3ccccc3o2)CCN1Cc1ccsc1 (centres undefined)	i
O=C(O)c1cccc(NC(=O)c2ccc([N+](=O)[O-])cc2)c1	i
COc1ccc(CN2CCN(C3C4CC5CC(C4)CC3C5)CC2CCO)c(F)c1 (centres undefined)	i
CC(C)Cn1cc(C(=O)NCCN(C)C)c2c3ccccc3n(C)c2c1=O	i
O=[N+]([O-])c1cccc(-c2noc([C@@H]3C[C@@H](O)CN3Cc3cccs3)n2)c1	61%*
O=C(Nc1ccc(I)cc1)c1cccc([N+](=O)[O-])c1	i
Cn1nc(-c2ccccn2)c2c1NC(=O)CC2c1c(Cl)nc2sccn12 (centres undefined)	i
Cc1cc(C)n(C2CCN(c3ncnc4c3CCN(C(=O)C3CC3)C4)C2)n1 (centres undefined)	i
CCCCN(C)c1nnnc2c1sc1nc(N3CCOCC3)c3c(c12)CC(C)(C)OC3	i
COc1cc([N+](=O)[O-])ccc1-c1ccc(/C=C2\C(=O)ON=C2c2ccccc2)o1	34%*
Nc1ccc(N2C(=O)c3ccccc3C2=O)c(Cl)c1	i
O=S(=O)(Nc1ccccc1Br)c1cccnc1	i
COCC(=O)NC[C@@H]1C=C(C)[C@H](CC(=O)O)C[C@H]1C(C)C	32%*
CCC(=O)Nc1cccc(NC(=O)c2sc3ccccc3c2Cl)c1	i
Cc1c(NCc2ccccc2)c(=O)n(-c2ccccc2)n1C	i
COc1ccc(Nc2ncnc3nc[nH]c23)cc1OC	i
Cc1ccc(-n2c(C)nc3c(cnn3-c3ccc(F)cc3)c2=O)cc1	i
O=C(Cc1ccc(F)cc1)Nc1c(C(=O)Nc2cccc(F)c2)oc2ccccc12	93%*
